# Experimental data: the supplement of paper PMC3414501
# Where a name gives a salt, the structure may show the parent alone. Values without a mark were called inactive.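 The calls were made as follows: active = score above 5; some higher scores were not called.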
# Tested on: S. cerevisiae SK1 pCDA2-eGFP (USY613), sporulating
# Assay: CDA2-GFP sporulation assay sensitivity score (z-score vs DMSO controls); higher = stronger inhibition of sporulation, active = hit call of the paper
row,SMILES,CDA2-GFP sporulation assay sensitivity score
1,"CC(C)NCC(O)c1ccc(NS(C)(=O)=O)cc1 (stereo unspecified) [Sotalol hydrochloride] (stock concentration (mM, diluted 1:100): 8.8)",-0.03
2,"C[C@H](CCC(=O)O)[C@H]1CC[C@H]2[C@@H]3C(=O)C[C@@H]4CC(=O)CC[C@]4(C)[C@H]3CC(=O)[C@]12C [Dehydrocholic acid] (stock concentration (mM, diluted 1:100): 10)",0.09
3,"Nc1nc(Cl)nc2c1ncn2[C@H]1C[C@H](O)[C@@H](CO)O1 [2-Chloro-2-Deoxyadenosine] (stock concentration (mM, diluted 1:100): 10)",1.98
4,"CCC(=O)NS(=O)(=O)c1ccc(-c2c(-c3ccccc3)noc2C)cc1 [Parecoxib] (stock concentration (mM, diluted 1:100): 9.8)",5.02
5,"Nc1nc2ccc(Cl)cc2c2nc(-c3ccco3)nn12 (stock concentration (mM, diluted 1:100): 10)",-3.14
6,"Nc1nc(Cl)nc2c1ncn2[C@@H]1O[C@H](CO)[C@@H](O)[C@H]1O [2-Chloroadenosine] (stock concentration (mM, diluted 1:100): 10)",-0.44
7,"c1ccc(-c2ccc(C(c3ccccc3)n3ccnc3)cc2)cc1 (stereo unspecified) [Bifonazole] (stock concentration (mM, diluted 1:100): 10)",0.04
8,"COc1cc(/C=C/c2ccc(O)cc2)cc(OC)c1 [Pterostilbene] (stock concentration (mM, diluted 1:100): 10)",-2.39
9,"O=c1c(O[C@@H]2O[C@H](CO)[C@@H](O)[C@H](O)[C@H]2O)c(-c2ccc(O)c(O)c2)oc2cc(O)cc(O)c12 [Isoquercetrin] (stock concentration (mM, diluted 1:100): 10)",-1.49
10,"Clc1ccc(CO/N=C(\Cn2ccnc2)c2ccc(Cl)cc2Cl)c(Cl)c1 [Oxiconazole nitrate] (stock concentration (mM, diluted 1:100): 10)",0.87
11,"COc1ccc(C(=O)NCc2ccc(OCCN(C)C)cc2)cc1OC [Itopride hydrochloride] (stock concentration (mM, diluted 1:100): 8.2)",-0.55
12,"COc1ccc(CC(C)NCC(O)c2ccc(O)c(NC=O)c2)cc1 (stereo unspecified) [Formoterol fumarate dihydrate] (stock concentration (mM, diluted 1:100): 7)",0.41
13,"CC(=O)N1CCN(c2ccc(OCC3COC(Cn4ccnc4)(c4ccc(Cl)cc4Cl)O3)cc2)CC1 (stereo unspecified) [Ketoconazole] (stock concentration (mM, diluted 1:100): 10)",0.13
14,"Cc1cccc(C)c1NC(=O)C(C)N (stereo unspecified) [Tocainide] (stock concentration (mM, diluted 1:100): 10)",0.62
15,"CC(=O)SCC(Cc1ccccc1)C(=O)NCC(=O)OCc1ccccc1 (stereo unspecified) [Acetorphan] (stock concentration (mM, diluted 1:100): 10)",0.9
16,"CSc1nc2cc(Cl)c(Oc3cccc(Cl)c3Cl)cc2[nH]1 [Triclabendazole] (stock concentration (mM, diluted 1:100): 10)",0.58
17,"CCN(CC)C(=S)SSC(=S)N(CC)CC [Tetraethylthiuram disulfide] (stock concentration (mM, diluted 1:100): 10)",-1.5
18,"CCOC(=O)C1=C(C)NC(C)=C(C(=O)OC)C1c1cccc([N+](=O)[O-])c1 (stereo unspecified) [Nitrendipine] (stock concentration (mM, diluted 1:100): 10)",10.3 (active)

row,SMILES,CDA2-GFP sporulation assay sensitivity score
1,"COc1ccccc1OCC(O)CN1CCN(CC(=O)Nc2c(C)cccc2C)CC1 (stereo unspecified) [Ranolazine dihydrochloride] (stock concentration (mM, diluted 1:100): 8.6)",-1.05
2,"CCOC(=O)OC(C)OC1=C(C(=O)Nc2ccccn2)N(C)S(=O)(=O)c2ccccc21 (stereo unspecified) [Ampiroxicam] (stock concentration (mM, diluted 1:100): 10)",3.3
3,"CN(C)CC[C@@H](c1ccc(Br)cc1)c1ccccn1 [Dexbrompheniramine maleate] (stock concentration (mM, diluted 1:100): 7.3)",-1.63
4,"CNNCc1ccc(C(=O)NC(C)C)cc1 [Procarbazine hydrochloride] (stock concentration (mM, diluted 1:100): 8.6)",-0.1
5,"COc1cc(-c2ccc(=O)[nH]n2)ccc1OC(F)F [Zardaverine] (stock concentration (mM, diluted 1:100): 11.7)",1.43
6,"O=C1c2c(O)cc(O)cc2OC(c2ccc(O)c(O)c2)C1O (stereo unspecified) [Taxifolin] (stock concentration (mM, diluted 1:100): 10)",-0.07
7,"Nc1ccn([C@H]2CC[C@@H](CO)O2)c(=O)n1 [Zalcitabine] (stock concentration (mM, diluted 1:100): 10)",1.61
8,"OCCN1CCN(CCCN2c3ccccc3Sc3ccc(C(F)(F)F)cc32)CC1 [Fluphenazine hydrochloride] (stock concentration (mM, diluted 1:100): 10)",-0.3
9,"CCOc1cc(N)c(Cl)cc1C(=O)NCC1CN(Cc2ccc(F)cc2)CCO1 (stereo unspecified) [Mosapride citrate] (stock concentration (mM, diluted 1:100): 6.9)",1.67
10,"CC1CCN(CCCC(=O)c2ccc(F)cc2)CC1 [Metylperon] (stock concentration (mM, diluted 1:100): 10)",4.44
11,"CO[C@H]1O[C@@H]2O[C@@]3(C)CC[C@H]4[C@H](C)CC[C@@H]([C@H]1C)[C@@]24OO3 [Artemether] (stock concentration (mM, diluted 1:100): 10)",7.92
12,"CN1CCN(CCCN2c3ccccc3Sc3ccc(C(F)(F)F)cc32)CC1 [Trifluoperazine dihydrochloride] (stock concentration (mM, diluted 1:100): 10)",-0.39
13,"O=[N+]([O-])c1cccc2cn[nH]c12 [7-Nitroindazole] (stock concentration (mM, diluted 1:100): 10)",2.93
14,"C=CCc1ccc(O)c(-c2ccc(O)c(CC=C)c2)c1 [Honokiol] (stock concentration (mM, diluted 1:100): 10.1)",0.56
15,"O=c1ncc(F)c[nH]1 [5-Fluoro-2-Pyrimidone] (stock concentration (mM, diluted 1:100): 10)",0.54
16,"CC(C)(C)NC(=O)[C@@H]1CN(Cc2cccnc2)CCN1C[C@@H](O)C[C@@H](Cc1ccccc1)C(=O)N[C@H]1c2ccccc2C[C@H]1O [Indinavir sulphate] (stock concentration (mM, diluted 1:100): 8.6)",-1.29
17,"OC[C@H]1O[C@@H](Oc2cc(O)cc(/C=C/c3ccc(O)cc3)c2)[C@H](O)[C@@H](O)[C@@H]1O [Piceid] (stock concentration (mM, diluted 1:100): 10)",0.56
18,"Cc1c(O)cccc1C(=O)N[C@@H](CSc1ccccc1)[C@H](O)CN1C[C@H]2CCCC[C@H]2C[C@H]1C(=O)NC(C)(C)C [Nelfinavir mesylate] (stock concentration (mM, diluted 1:100): 8.6)",4.48
